Shown are actives, neighbours in structure and some others; about 1.8% of the full set was active somewhere.
H9c2 protect = cardioprotection against H2O2-induced cell death, primary screen, uHTS, H9c2 cells, ATPLite luminescence. AID 588492, 2011. H9c2 cardiomyocytes, H2O2 injury protection, 2 h. 360,000 tested, 0.63% active. protection from H2O2 cell death, % at 20 µM;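 active means compounds giving at least 50% protection of heart cells from peroxide-induced death in the single-dose screen, raw or plate-pattern-corrected value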
GRK2 inh = compounds blocking aptamer binding on GRK2 – biochemical, human GRK2, bead flow cytometry, HTS, primary screen | Beta-adrenergic receptor kinase 1 (Homo sapiens), P25098 | FAM-aptamer displacement from GRK2 | inhibition of aptamer binding, % at 10 µM | 330,000 tested, 0.59% active | AID 488847, 2010;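 active means inhibition of aptamer binding above 40%, roughly 3 SD of noise, on plates passing a quality check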;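 further: median bead fluorescence of bound FAM aptamer so fluorescent compounds give negative values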
Target sequence (P25098 whole entry, looked up): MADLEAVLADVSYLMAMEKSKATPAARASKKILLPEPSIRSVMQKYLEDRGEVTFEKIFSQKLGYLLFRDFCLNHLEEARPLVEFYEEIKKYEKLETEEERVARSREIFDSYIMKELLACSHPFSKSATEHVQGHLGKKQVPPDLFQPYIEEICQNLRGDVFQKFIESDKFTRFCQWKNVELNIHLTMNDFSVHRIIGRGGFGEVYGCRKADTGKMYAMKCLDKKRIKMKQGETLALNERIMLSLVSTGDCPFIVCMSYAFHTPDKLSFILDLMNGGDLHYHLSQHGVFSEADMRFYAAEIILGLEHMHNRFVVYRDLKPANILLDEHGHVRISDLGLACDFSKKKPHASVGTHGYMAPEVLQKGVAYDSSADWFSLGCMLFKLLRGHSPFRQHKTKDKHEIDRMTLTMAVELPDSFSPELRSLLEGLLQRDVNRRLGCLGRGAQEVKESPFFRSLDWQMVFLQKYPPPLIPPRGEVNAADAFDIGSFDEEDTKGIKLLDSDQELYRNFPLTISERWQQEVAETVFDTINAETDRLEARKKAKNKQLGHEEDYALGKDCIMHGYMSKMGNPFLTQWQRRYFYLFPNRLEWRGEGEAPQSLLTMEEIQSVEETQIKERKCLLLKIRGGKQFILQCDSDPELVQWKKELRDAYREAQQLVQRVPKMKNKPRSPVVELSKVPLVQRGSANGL
Neddylation inh = inhibitors of cullin neddylation, primary screen, biochemical, TR-FRET, uHTS, NAE and Ubc12; NEDD8-conjugating enzyme Ubc12 (Homo sapiens) + NEDD8-activating enzyme E1 regulatory …; inhibition, % at 25 µM; 360,000 tested, 0.58% active; AID 651699, 2012; in the data active means inhibition above about 36%
HDAC3 inhib = HDAC3 deacetylase inhibitors, primary screen, biochemical, fluorescence, cell-free homogeneous. inhibition, % at 8.3 µM. AID 2718, 2010. 320,000 tested, 0.15% active. Histone deacetylase 3 (Homo sapiens), O15379. recombinant HDAC3, fluorogenic peptide/trypsin coupled; in the data active means inhibition above about 26%, passing the limit was not always enough
Neddyl inh conf = blockade of NEDD8 conjugation to cullin – biochemical, TR-FRET, single concentration, confirmation; shares compounds with Neddylation inh; TR-FRET cullin neddylation biochemical assay; calls only at 25 µM; 1,800 tested, 13% active; AID 652217, 2013; in the data active means inhibition above about 40%;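 further: neddylation substrate is the cullin 1 ring ligase complex with SKP2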
Hits are given with their value; 0 = inactive; ? = inconclusive; - = not tested or not shown; + = active, no number.

SMILES	H9c2 protect	GRK2 inh	Neddylation inh	HDAC3 inhib	Neddyl inh conf
Cc1cc(C(=O)N/N=C/c2cc(Br)ccc2OC(=O)c2ccccc2)n[nH]1	56	0	0	0	-
O=C(Nc1cc(C(=O)Nc2ccccc2C(=O)O)cc(C(=O)Nc2ccccc2C(=O)O)c1)c1ccccc1	0	0	49	0	0
CCc1cc(CNC(=O)c2ccc(OC3CCN(CCc4ccccc4)CC3)cc2)on1	0	49	0	0	-
COc1cc(C(=O)Nc2ccc(NC(=O)c3ccco3)nc2)cc(OC)c1OC	52.3	0	0	0	-
Oc1ccccc1C=NNc1nc2ccccc2s1	0	-	39	-	0
S=C(Nc1ccc2nsnc2c1)N1CCCCCC1	0	0	39.6	0	0
COc1ccccc1-c1sc2cc3c(cc2c1C#Cc1cncn1C)OCO3	0	0	30	0	+
O=c1oc2ccccc2c2oc3cc(O)c(O)cc3c12	0	0	-	0	-
COc1ccccc1NS(=O)(=O)c1ccc(C)c(C(=O)NCc2cccnc2)c1	0	0	0	0	-
CN(C)c1cccc(C(=O)N/N=C/c2ccsc2)c1	0	0	0	0	-
COc1ccc(-c2cc(=O)oc3c(C)c(OCC(=O)N(C)C)ccc23)cc1	0	0	0	?	-
Cc1ccc(/C=N/NC(=O)c2cccc(S(=O)(=O)Nc3cccc(Cl)c3)c2)o1	0	0	43.4	0	0
O=C(c1ccccc1NS(=O)(=O)c1ccc(Br)cc1)N1CCOCC1	0	0	0	0	-
O=c1cc(COc2ncnc3c(Cl)cc(Cl)cc23)nc2sccn12	55	0	0	-	-
Cc1cc2nc3ccc(N(C)C)cc3nc2cc1N	0	0	79	0	-
CCCCn1c(=O)c(-c2ccccc2)c(O)c2ccccc21	0	0	-	0	-
CC(=O)OC[C@@H]1CN(Cc2ccccc2)C[C@H](n2cnc3c(NC4CCC4)ncnc32)O1	0	-	0	-	-
CC1=C/C(=C(\c2cc(C)c(O)c(Br)c2)c2ccccc2S(=O)(=O)O)C=C(Br)C1=O	0	0	0	0	-
O=C(CSc1ccc2nnc(-c3cccnc3)n2n1)Nc1ccc(F)cc1	0	0	0	0	-
Cc1cc2nc(-c3nnnn3-c3c(C)cccc3C)c(=O)[nH]c2cc1C	-	-	48.2	-	0
N#C/C(=C\c1c(Cl)cccc1Cl)c1nc2ccccc2[nH]1	0	0	46.0	0	+
CN1C=CC2=C(C#N)C(N)C(C#N)(C#N)C(c3ccccc3)C2C1 (stereo unspecified)	0	0	43	0	0
COC(=O)c1cc(OC)c(OC)cc1NC(=O)c1ccccc1	0	0	-	0	-
OCCC1CN(Cc2cn[nH]c2C2CCCCC2)CCN1C1CCCCC1 (stereo unspecified)	0	0	0	0	-
COc1ccc(OCC(=O)N/N=C/c2ccc(N(C)C)cc2)cc1	0	0	45	0	+
SMILES	H9c2 protect	GRK2 inh	Neddylation inh	HDAC3 inhib	Neddyl inh conf
CCCCNC(=O)c1ccc(CS(=O)(=O)c2cccc(C(F)(F)F)c2)o1	0	0	0	0	-
CCCCCC/C=N/Nc1nnc(Cc2ccc(OC)c(OC)c2)c(=O)[nH]1	0	0	0	0	-
COc1ccccc1NS(=O)(=O)c1cccc(C(=O)N/N=C/c2ccccc2OCC(=O)O)c1	0	0	0	-	-
COc1ccccc1Nc1cc(C)nc2c(C)ccc([N+](=O)[O-])c12	0	0	45	0	0
CC(C)CC(OC(=O)c1nsc(Cl)c1Cl)C(=O)NC1CCCC1 (stereo unspecified)	0	0	0	0	-
COc1ccc2cc(C#CC3=CC(=O)C[C@H](c4ccc(F)cc4)C3)ccc2c1	0	-	0	-	-
O=S(=O)(c1ccc(F)cc1)N(CCO)CC(O)Cn1c2ccccc2c2ccccc21 (stereo unspecified)	0	0	0	0	-
C/C(=N\Nc1ccc2nncn2n1)c1ccco1	0	0	0	0	-
CCOC(=O)Cc1sc(N)nc1C	0	0	0	0	-
CCOC(=O)c1[nH]c2ccc(C(=O)OC)cc2c1C(=O)OCC	0	0	39	0	0

Screens deposited in PubChem by several laboratories.
